Results: ChEMBL document CHEMBL3988442, “University of Dundee, Small-Polar-MMV Screening Library” (2021)
About 950 (1.4%) of roughly 69,000 compounds showed an effect of 50% or more. For the sample, strong results were picked, then their nearest neighbours and some compounds at random.

These molecules were tested on Mycobacterium tuberculosis (assay: Cornell M. t heat shock assay; further: in the data most compounds retested in dose-response had high values).
Format: functional, organism-based
Design: dose or concentration left out as unconfirmed

| SMILES | Percent Effect |
| --- | --- |
| Cc1ncc(CNC(C)(C)CO)c2cc(C(=O)c3ccc(Br)cc3)oc12 | 39.89% |
| O=C(c1ccoc1)N1CCn2cnc(COCC3CC3)c2C1 | 1.475% |
| Cc1nc(CCN)cc(N2CCC(O)(c3ccc(Cl)cc3)CC2)n1 | -16.16% |
| CCc1cc(NCCc2cccnc2)n2nc(C)c(C)c2n1 | 66.22% |
| CC(C)(C)c1n[nH]c(C2CN(CCc3ccncc3)CCO2)n1 (stereo unspecified) | 12.04% |
| Cc1ccc(CNc2ccccc2-n2ccc(C)n2)nc1 | 73.74% |
| CC/N=c1\nc(NCC)nc2n1C(O)(Nc1cc(C)ccc1C)CS2 (stereo unspecified) | 7.529% |
| CC(C)c1cc(C(=O)N2CCCC(n3cncn3)C2)n[nH]1 (stereo unspecified) | -20.76% |
| Cc1cc(NCCN)nc(-c2ccccc2O)n1 | 74.35% |
| CCC(=O)NCC(=O)NCC1CCN(c2cc(Cl)ccc2C)C1 (stereo unspecified) | -4.009% |
| CN1CC(=O)N(c2ccccc2)CC12CCN(C(=O)c1cccs1)C2.O=C(O)C(F)(F)F (stereo unspecified) | -3.603% |
| O=C1N(Cc2ccc(F)c(F)c2)CCCC12CCN(C1CCCCC1)C2 (stereo unspecified) | 88.26% |
| Cc1cccc(CC(=O)N2CCN(c3nccn3C)CC2)c1.Cl | -13.18% |
| Cc1ccc(-c2nc(CNC(C)Cn3cccn3)cs2)o1 (stereo unspecified) | 55.14% |
| OC1CCN(CCNc2ncc3c(n2)CCN3c2ccccc2)CC1 | -5.755% |
| CC(C)Nc1nc(N2CCCC2)nc2c1CN(c1ncc(F)cn1)CC2 | 18.45% |
| COc1cc(CNCC(O)c2ccc(C)cc2)cc2c1OCO2.Cl (stereo unspecified) | -8.52% |
| O=C(Nc1ccccn1)c1nc(N2CCCC2)ncc1Cl | -2.485% |
| CNC(=O)[C@@H]1C[C@H]2CN(Cc3ccco3)C[C@H]2N1C.O=C(O)C(F)(F)F.O=C(O)C(F)(F)F | -19.75% |
| CN(C)CC(=O)N1CCC2(CCc3cc(-c4cccnc4)ccc32)CC1.O=C(O)C(F)(F)F.O=C(O)C(F)(F)F | 53.15% |
| Cc1ccc(C(=O)N2CC(=O)N(Cc3cccs3)CC(O)C2)cc1 (stereo unspecified) | 58.25% |
| CCN(CC)c1nc(Nc2cccc(C(C)O)c2)nc2ccccc12 (stereo unspecified) | 99.47% |
| CCOCCCn1c(NC(=O)c2cnn(C)c2)nc2ccccc21 | 44.67% |

| SMILES | Percent Effect |
| --- | --- |
| CC(C)c1cc(NC(=O)CN2CCCC2Cn2cccn2)on1 (stereo unspecified) | -10.53% |
| CN1CCCc2cc(-c3cncn3CCNC3CCS(=O)(=O)C3)ccc21.Cl (stereo unspecified) | -0.7285% |
| CCc1nc(CNC(C)Cn2cccn2)cs1 (stereo unspecified) | 11.1% |
| CCO[C@@H]1CC[C@H]2[C@H]1OCCN2Cc1ccoc1.O=C(O)C(F)(F)F | 1.857% |
| COCCNC(=O)Cn1c(-c2cccc(Cl)c2)nc(C)c(CCO)c1=O | 68.55% |
| CCc1ccc(CN(C)Cc2nc(COc3ccccc3)no2)nc1 | 62.03% |
| CC(Cn1cccn1)NCc1nc(-c2ccccn2)no1 (stereo unspecified) | -7.12% |
| CNC(=O)[C@H]1C[C@@H]2CN(Cc3csc(C)n3)C[C@@H]2N1S(C)(=O)=O.O=C(O)C(F)(F)F | 2.273% |
| COCCNC(=O)c1ccc2ccc(N(C)CC3CC3)n2c1 | 24.26% |
| COc1ccc(-c2nc(CN3CCc4c(ncn4C)C3)cs2)cc1 | 174% |
| CO[C@H]1[C@@H]2CC[C@H]1CN(c1nc(C)nc3ccsc13)C2 | 7.911% |
| COCC1CC2(CCN(Cc3ccncc3)CC2)CN1C(C)C.O=C(O)C(F)(F)F.O=C(O)C(F)(F)F.O=C(O)C(F)(F)F (stereo unspecified) | -9.126% |
| CC(C)CN(Cc1nc2c(cnn2C)c(=O)[nH]1)C(C)C | 9.965% |
| Cl.O=C(c1cccnc1)N1CCC2(CC1)CNc1c(F)cccc12 | 4.233% |
| O=C(O)c1cc(-c2ccn(CC3CC3)n2)n2ccccc12 | -0.3144% |
| Cl.FC(F)CNc1cnc(C2CCCN2)cn1 (stereo unspecified) | -21.09% |
| Cc1nc(C(Cc2ccsc2)NC(=O)CN2CCOCC2)sc1C (stereo unspecified) | -3.287% |
| CCOCc1cnc2n1CCN(C(=O)c1cn(C)c3ccccc13)C2C (stereo unspecified) | 8.997% |
| CC(C)Nc1cccc(CC2CCN(C)C2)n1.O=CO (stereo unspecified) | 4.45% |
| OCC1CCN(c2ccc(NCc3ccsc3)nc2)CC1 | 11.8% |
| COCCN1CCC12CCN(C(=O)c1ccc(C)nc1)C2.O=C(O)C(F)(F)F (stereo unspecified) | 29.56% |
| COc1c(CNC(c2ccccc2F)c2nccn2C)c(C)nn1C (stereo unspecified) | -25.27% |
| OCc1ccc(CN(CCCn2ccnc2)Cc2cccnc2)o1 | 13% |

| SMILES | Percent Effect |
| --- | --- |
| CCn1cc(CNc2ccc(Br)c(OC)c2)cn1 | -14.65% |
| CNC(=O)c1ccc(Cn2ccnc2S(C)(=O)=O)cc1 | 3.305% |
| Cc1cccc2c1OCCCC2NCc1nnc2n1CCCCC2 (stereo unspecified) | -4.885% |
| COCC(=O)N1CCC2(CC1)C(=O)N(Cc1cccnc1)CCN2C.O=C(O)C(F)(F)F.O=C(O)C(F)(F)F | -22.77% |
| COCCn1cc(C(=O)N2CCCC2c2cccc(F)c2)ccc1=O (stereo unspecified) | -4.621% |
| c1ccc(OCc2nc(CNCCn3cccn3)cs2)cc1 | 46.73% |
| CC(C)C(=O)N1CC[C@@H]2[C@H](CC1)N(Cc1cccnc1)CCS2(=O)=O.O=C(O)C(F)(F)F.O=C(O)C(F)(F)F | -30.61% |
| Cc1cnn(CC2CCCN2CC(=O)Nc2cc(C)nn2C)c1 (stereo unspecified) | 19.4% |
| CC(C)Nc1oc(-c2ccc(S(=O)(=O)N(C)C)o2)nc1C#N | -8.92% |
| CC(=O)Nc1nc(C(=O)N2CCCC(c3cc(C)[nH]n3)C2)cs1 (stereo unspecified) | -17.82% |
| CN(C)C(=O)CC1CC2(CCN(Cc3ccsc3)CC2)c2ccccc21.O=C(O)C(F)(F)F (stereo unspecified) | -34.9% |
| CC(NCCc1nccn1Cc1ccccc1)c1cccs1 (stereo unspecified) | 34.94% |
| CCCC(=O)NC1CCc2c(ccc(=O)n2Cc2csc(C)n2)C1.O=C(O)C(F)(F)F (stereo unspecified) | 46.41% |
| CCOCCCn1c(NC(=O)c2cnc(C)s2)nc2ccccc21 | -7.023% |
| CC(C)(CO)NCc1ccc(OCc2ccc3c(c2)OCCO3)cc1.Cl | -22.54% |
| CCC[C@]12CN3C[C@](C)(CN(C1)C3c1[nH]c(=O)[nH]c(=O)c1C)C2=O (stereo partly specified) | -3.215% |
| Cn1cc(C[C@H]2[C@H](O)CCN2CC2CCOCC2)cn1.O=C(O)C(F)(F)F | 6.354% |
| O=C(c1ccsc1)N1CC[C@H]2C[C@@H](c3nnc(C4CC4)o3)O[C@@H]2C1 | 26.95% |
| COCC(=O)NCc1cc(=O)n2c(n1)CN(C)CCC2.O=C(O)C(F)(F)F | 2.895% |
| O=C(C1CC(F)(F)C1)N1C[C@@H]2CN(CC3CC3)CCO[C@@H]2C1.O=C(O)C(F)(F)F | -22.01% |
| Cc1ccc(CN2Cc3nnn(C)c3C(COCc3ccccc3)C2)o1.O=C(O)C(F)(F)F (stereo unspecified) | -18.88% |
| CN1CCN([C@@H]2CCN(CC3=Cc4cc(Cl)ccc4OC3)C[C@H]2O)CC1 | -1.479% |
| CCN(Cc1cccnc1)CC1CCCO1 (stereo unspecified) | -42.47% |

| SMILES | Percent Effect |
| --- | --- |
| O=C(NCc1ccccn1)[C@@]12CCO[C@@H]1CCN(C1CCCC1)C2.O=C(O)C(F)(F)F.O=C(O)C(F)(F)F | 40.27% |
| O=C(NCCCNc1ccc(C(F)(F)F)cn1)c1ccccc1 | 26.28% |
| CC(C)CN1CCC(N2CCC(C(=O)N(C)C)CC2)CC1.O=C(O)C(F)(F)F.O=C(O)C(F)(F)F | 9.102% |
| CC(C)C(=O)Nc1cc(C(=O)NC2CC(C)(C)NC(C)(C)C2)nn1C | -49.16% |
| Cc1ccc(-c2nc(CNC(C)CCO)[nH]c2-c2ccccn2)cc1 (stereo unspecified) | 77% |
| Cc1ccc(N2CCC(N3C[C@@H](CN(C)C)[C@@H](CO)C3)CC2)cc1 | -10.07% |
| CC(C)(C)c1cc(NC(=O)CN2CCCC2Cn2cccn2)on1 (stereo unspecified) | 77.39% |
| CC(C)Cc1cc(NC(=O)c2ccccn2)n(C)n1 | 64.59% |
| CC(C)Oc1ccc(C(=O)Cn2cnnc2[S+](C)[O-])cc1 (stereo unspecified) | 17.53% |
| Cc1cccn2cc(CN3CCCC(O)C3)nc12 (stereo unspecified) | -6.265% |
| CC(C)CC(NCc1cccs1)c1ccccn1 (stereo unspecified) | 99.48% |
| O=C(CN1CCN(c2ccc3nncn3n2)CC1)NC1CCCCC1 | 57.46% |
| O=C(NCCc1cccc(Cl)c1)C1CCOCC1 | -3.977% |
| CC(C)c1nc(-c2ccnc(N3CCNCC3)n2)no1.Cl.Cl | -7.834% |
| O=C(O)C(=O)O.c1cc(CN2CCC(c3ccc4c(c3)OCO4)CC2)ccn1 | -9.586% |
| O=C1CCC(=O)N1CCn1nnc(-c2cccc(Cl)c2)n1 | -24.84% |
| Cc1cnc(NC(=O)c2cccc(CN(C)Cc3snnc3C)c2)s1 | 9.507% |
| Cc1c(-c2cc(C(F)(F)F)nc(N3CCC(N)CC3)n2)cnn1C | -8.82% |
| Cc1ccc(CN2CC3(CCN(C(=O)c4cccnc4)C3)C2)o1.O=C(O)C(F)(F)F.O=C(O)C(F)(F)F | 25.41% |
| CCc1cccc2c(CC(=O)N(C)CCN(C)C)c(C)[nH]c12.O=C(O)CC(O)(CC(=O)O)C(=O)O | 1.394% |
| COc1ccc(CN2CCc3nc(C4CCCCN4C)ncc3C2)cc1 (stereo unspecified) | 25.26% |
| C[C@@H]1CN(CCc2ccccc2)C[C@]12CCN(CC(=O)N(C)C)C2=O.O=C(O)C(F)(F)F | 2.052% |
